Assay results from PubChem BioAssay (NCI).
The panel holds about 83,000 compounds, 20% with a hit somewhere; the sample as a whole holds those more often.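 Cells were grown in 96-well plates and exposed to the test compound at a single concentration for 48 hours; results are reported as percent growth, with values below 10 considered active.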 Activity calls are given as the source filed them.

test system: HL-60(TB) leukemia; test: NCI-60 one-dose screen, 48 h (100 = growth as untreated, 0 = no growth, -100 = all killed); conditions: 10 µM unless noted

| Structure (SMILES) | growth |
| --- | --- |
| COc1ncnc2[nH]cc(CN3CCN(c4ccc(F)cc4)CC3)c12 | 101% (inactive) |
| Nc1cc(Br)c(-c2nn3c(CCC(=O)c4nc5ccccc5[nH]4)nnc3s2)c(Br)c1 | 100% (inactive) |
| COc1ccc(-c2cc(-c3ccccc3)nc(SCCCCCCC(=O)NO)n2)cc1 | 8.06% (active) |
